Hits are enriched below; roughly 9.3% of the tested compounds scored in any of these assays.
HCV inhibitor: qHTS Assay for Inhibitors of Hepatitis C Virus (HCV); Huh7.5.1 HCVcc-Cre infection, luciferase reporter, 44 h; Potency, µM (highest dose often 41.8 µM), for inactives: top-dose activity change, negative = inhibition, most hits filed as inhibitors; 340,000 tested, 3.4% active; AID 651820, 2012; further: potency means the concentration at half of the fitted maximal effect
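Luciferase read-out (15 sec integration) after a 15 min room-temperature substrate step quantifies HCVcc-Cre infection. Cells, 1,000 per well, had compound added 4 h post-plating, then virus at ~0.5 moi, and were cultured 44 h.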
HCMV antiviral: qHTS Assay for inhibitors of the human cytomegalovirus (HCMV) | activity change, negative = inhibition, % at 57.5 µM | 410,000 tested, 4.5% active | HFF cells, HCMV-luciferase reporter, 72 h; active compounds read low; in the data active means activity change below about -60%; inconclusive means no clear call, values can overlap the other calls; inactive means above about -39%
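After 16 h attachment at 37C, HFF cells received test compound and HCMV-luciferase (1 PFU/cell); reporter luminescence read 72 h later, data normalized against buffer-only and known inhibitor Salinomycin.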
Sm TGR inh: qHTS Assay for the Inhibitors of Schistosoma Mansoni Peroxiredoxins; Schistosoma mansoni thioredoxin glutathione reductase (TGR), Q962Y6; purified TGR, DTNB reduction, TNB absorbance 405 nm; Potency, µM (titrated, usually from 114 µM), for the others: at the top dose activity change, negative = inhibition, usual class: inhibitors; 360,000 tested, 3% active; further: potency means the concentration at half of the fitted maximal effect; nearly all actives have a fitted effect of over 60% in size
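Kinetic colorimetric format: TGR-catalysed, NADPH-driven DTNB reduction monitored via TNB absorbance. Enzyme dispensed at 20 nM; compound exposure 15 min at room temperature before reaction start.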
Vaccinia mCherry: qHTS for Stage-Specific Inhibitors of Vaccinia Orthopoxvirus: mCherry Reporter Primary qHTS. Vaccinia virus mCherry reporter infection, fluorescence. Potency, µM (series often up to 36.5 µM), inactives show at the top dose activity change, negative = inhibition, hits mostly inhibitors. 310,000 tested, 0.63% active; calls by dose curve; tested in A549 cells; further: potency means the concentration at half of the fitted maximal effect; nearly all actives have a fitted effect of over 35% in size
Vaccinia Venus: qHTS for Stage-Specific Inhibitors of Vaccinia Orthopoxvirus: Venus Reporter Primary qHTS; Vaccinia virus Venus reporter expression, fluorescence; Potency, µM (series often up to 36.5 µM), for the others: at the top dose activity change, negative = inhibition, usual class: inhibitors; 330,000 tested, 0.46% active; calls by dose curve; tested in A549 cells; further: potency means the concentration at half of the fitted maximal effect; nearly all actives have a fitted effect of over 30% in size
FMDV antiviral: High Throughput Screening for Foot and Mouth Disease Virus Antivirals; FMDV antiviral cell-based qHTS; Potency, µM (top dose mostly 57.9 µM), inactives show at the highest dose activity change, negative = inhibition, hits mostly inhibitors; 410,000 tested, 1.2% active; calls by dose curve; tested in HEK293T cells; further: read-out not given here; potency means the concentration at half of the fitted maximal effect; nearly all actives have a fitted effect of over 45% in size
* = called active by the depositor; i = inactive; ? = inconclusive; · = no result given; [ ] = dose if it differs, or a comment. Unless noted, the call rests on the fitted dose curve; in most records, active means well fitted curve in the direction sought with a large enough effect; inconclusive means small, poorly fitted or top-dose-only effect, or another doubt; inactive means no such curve, though single readings can be large; an effect the other way counts as inactive or inconclusive. On the % scale 0 is the no-effect control and ±100 the full control effect.

SMILES	HCV inhibitor	HCMV antiviral	Sm TGR inh	Vaccinia mCherry	Vaccinia Venus	FMDV antiviral
CCOc1ccc(C(=O)NCC(C)C)cc1	17%	65	2%	-10%	-16%	22%
Cc1nc2ccc(N=NN(C)C)cc2[nH]1	5%	-11	20µM*	·	·	14%
CCc1nnc(NS(=O)(=O)c2ccc(NC(=S)NC(=O)c3ccc(Br)cc3)cc2)s1	3%	21	?	-1%	-22%	-10%
CN(Cc1ccco1)c1nc(-c2ccc3c(c2)OCO3)nc2ccccc12	·	·	·	·	·	25%
COc1ccc(N=Nc2cc(C)c(O)c(CN3CCCCC3)c2)cc1	-16%	-16	?	?	-7%[7.34 µM]	23%
CCOC(=O)c1sc(NC(=O)CSc2n[nH]c(-c3ccccc3)n2)c(C#N)c1C	7%	-32	0%	?	?	0%
COc1ccc(OC)c(S(=O)(=O)Nc2cccc3ccc(O)cc23)c1	0%	-62*	·	-15%	-17%	11%
Cc1ccc(C)c(C(=O)Nc2nc3ccccc3[nH]2)c1	14%	43	4%	14%	2%	38%
COc1ccccc1NC(=O)Cn1c(C)nc2c(sc(=S)n2Cc2ccco2)c1=O	13µM*	14	-27%	-16%[7.34 µM]	-5%[7.34 µM]	-27%
NC1=NC[C@H](Cc2ccccc2)N1CCCCC1CCCCC1	-3%[8.37 µM]	-31	10%	?	?	?
Cc1ccc(S(=O)(=O)CCC(=O)Nc2ccccc2N2CCCC2)cc1	-23%	-19	-24%	·	·	-25%
CC(C)N(C(=O)COC(=O)c1cccnc1Cl)c1ccccc1	2%	-35	·	-15%	-18%	3%
CCCN1C(C(=O)c2ccccc2)=C(OC(=O)COc2ccccc2)c2ccccc2S1(=O)=O	·	-88*	11µM*	?	?	-4%
COc1cc(/C=C2/SC(=S)N(CCC(=O)N3CCN(C)CC3)C2=O)cc(OC)c1OC	·	?	·	10µM*	?	0%
COc1ccc(C2=C(C(C)=O)Sc3nnc(-c4ccc(C)cc4)n3N2C(C)=O)cc1OC	·	-99*	-3%	?	?	-29%
O=c1[nH]cnc2c1sc1nc(-c3ccccc3)c3c(c12)CCCC3	3%	21	-7%	i	-7%	-8%
O=C(NNC(=O)c1ccc2nonc2c1)Nc1ccc(Cl)cc1	-8%	26	0%	-25%	5%	-2%
COC(=O)[C@H](Cc1ccccc1)NC(=O)[C@@H](N)CC(=O)O	0.56µM*	?	·	-7%	-19%	-6%
Cc1cc(C)c(C)c(S(=O)(=O)N2CCC(C(=O)NCc3cccs3)CC2)c1C	·	20	·	-2%	-28%	-1%
Cc1ccc(NC(=O)CCl)cc1S(=O)(=O)N1CCCCCC1	?	-98*	7.9µM*	-11%	-14%	22µM*
C/C(=N\NC(=O)Cc1cccn1C)c1ccco1	3%	12	40µM*	i	-15%	-13%
Cc1ccccc1-c1nc(CS(=O)(=O)CC(=O)N2CCOCC2)c(C)o1	-2%	-15	16µM*	-20%	-22%	-10%
O=C(C1CCCN(S(=O)(=O)c2cccc3nsnc23)C1)N1CC=C(c2ccccc2)CC1 (stereo not given)	13µM*	-61*	-23%	?	?	20µM*
Cc1ccc(NC(=O)CN2CCC(Cc3ccccc3)CC2)cc1S(=O)(=O)N(C)C	11µM*	-22	1%	·	·	?
CCOc1ccccc1-n1c(=S)sc2c(=O)n(-c3ccc(C)cc3)c(=S)[nH]c21	?	12	3%	-1%	-21%	2%
c1ccc(Sc2ncnc3ccccc23)cc1	21%	-74*	?	?	-15%	9%
O=C(/C=C/Nc1ccccc1)c1ccccc1	4%	16	98%	·	-7%	-30%
CC(C)C(C(=O)NCc1ccco1)N(C(=O)CNS(=O)(=O)c1ccc(Cl)cc1)C1CCCC1 (stereo not given)	8%	-2	45µM*	·	-25%	-14%
COc1ccc(OCC(=O)Nc2ccc3c(c2)nc(CCN2CCN(c4ccccn4)CC2)n3C)cc1	·	?	·	i	-27%	?
COc1ccccc1N1CCN(Cc2cc(COC(C)C)c3cccnc3c2O)CC1	·	-85*	?	?	?	-16%

Source: PubChem
